These results are taken from PubChem BioAssay (NCI).

Structures are written as SMILES. Values joined by “and” are separate entries in the source; they are usually repeats but may differ in a detail not shown here. Identical values can stand only once. The panel holds about 83,000 compounds, 20% with a hit somewhere; the sample as a whole holds those more often.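 Testing used 96-well plates and a 48-hour single-concentration exposure. Example: -40 means 40% of the starting cells died.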 Active and inactive are the calls of the source. How the source made its calls: active means growth percent below 10; inactive means the rest.

Among the test systems are A498 renal; CCRF-CEM leukemia; MOLT-4 leukemia.
Holding throughout (test): NCI-60 one-dose screen, 48 h (100 = growth as untreated, 0 = no growth, -100 = all killed)
The test system of a further test is ACHN renal. The note with it: 10 µM unless noted.
The subject of a further test is HCT-15 colon. The settings on record: 10 µM unless noted.
In the next test the test system is HT29 colon. The settings on record: 10 µM unless noted.
A further test deals with SNB-75 CNS. The settings on record: 10 µM unless noted.
The next test relates to SNB-19 CNS. The note with it: 10 µM unless noted.
The test system of a further test is U251 CNS. The note with it: 10 µM unless noted.
In the next test the test system is PC-3 prostate. The settings on record: 10 µM unless noted.
Another test concerns SK-MEL-5 melanoma. The settings on record: 10 µM unless noted.
The next test relates to UACC-62 melanoma. The note with it: 10 µM unless noted.
For a further test, the system named is LOX IMVI melanoma. The note with it: 10 µM unless noted.
For the next test, the system named is SK-MEL-28 melanoma. The note with it: 10 µM unless noted.
The test system of a further test is SK-MEL-2 melanoma. The settings on record: 10 µM unless noted.
A further test concerns EKVX NSCLC. The settings on record: 10 µM unless noted.
The test system of another test is SN12C renal. The settings on record: 10 µM unless noted.
A further test deals with UO-31 renal. The note with it: 10 µM unless noted.
In another test the test system is TK-10 renal. The note with it: 10 µM unless noted.
A further test concerns CAKI-1 renal. The settings on record: 10 µM unless noted.

For the molecule `CC(=O)/C=C/c1ccc(OCc2ccc(Cl)cc2)cc1`, the growth in the test with ACHN renal is 109% (inactive); in the test with A498 renal (10 µM), 82.6% (inactive); in the test on A498 renal (100 µM) it was 12.1% (inactive); in the test on CCRF-CEM leukemia (10 µM), 86.8% (inactive); with CCRF-CEM leukemia (100 µM), 41.2% (inactive); in the test with MOLT-4 leukemia (10 µM), 92.8% (inactive). In addition, the growth in the test on MOLT-4 leukemia (100 µM) is 16.7% (inactive).

For the molecule `Clc1nccc2c(-c3csc(-c4c[nH]c5ccc(Br)cc45)n3)c[nH]c12`, the growth with HCT-15 colon was -49.4% (active); in the test on HT29 colon, 5.95% (active); with SNB-75 CNS it was 21% (inactive); in the test with SNB-19 CNS it was 44.6% (inactive); in the test on U251 CNS, -2.09% (active); in the test on PC-3 prostate, 19.9% (inactive). Besides, the growth is 47.2% (inactive) in the test with SK-MEL-5 melanoma; 17% (inactive) with UACC-62 melanoma; -31.9% (active) in the test on LOX IMVI melanoma; -8.62% (active) in the test on SK-MEL-28 melanoma; 48.7% (inactive) in the test on SK-MEL-2 melanoma; 42.5% (inactive) in the test on EKVX NSCLC. Besides, the growth in the test with SN12C renal is 54% (inactive); in the test on UO-31 renal it was 9.83% (active); with TK-10 renal, 28.6% (inactive); with ACHN renal, 6.55% (active); with CAKI-1 renal it was 32.9% (inactive); in the test on A498 renal (10 µM unless noted) it was -1.69% (active). For the same molecule, the results for the growth in the test on CCRF-CEM leukemia (10 µM unless noted) and with MOLT-4 leukemia (10 µM unless noted) were 20.1% (inactive) and 22% (inactive), respectively.

Consider `O=C(Nc1ccc(Cl)c(Cl)c1)Nc1ccc(Cl)c(Cl)c1`, for which the growth in the test with HCT-15 colon was -16.7% (active) and 18.2% (inactive); with HT29 colon, -82.6% (active) and 7.52% (active); in the test on SNB-75 CNS it was -94.2% (active) and 38.3% (inactive); in the test with SNB-19 CNS, -62% (active) and 26.5% (inactive); with U251 CNS, -84.3% (active) and 13.3% (inactive); in the test with PC-3 prostate, -80.2% (active) and 11.1% (inactive). Further, the growth in the test on SK-MEL-5 melanoma is -97.2% (active) and 34.6% (inactive); in the test on UACC-62 melanoma, -89.2% (active) and 12.2% (inactive); in the test with LOX IMVI melanoma, -89.4% (active) and 9.39% (active); in the test on SK-MEL-28 melanoma, -78.8% (active) and 34.9% (inactive); in the test with SK-MEL-2 melanoma it was -78.9% (active) and 45.5% (inactive); with EKVX NSCLC it was 23.1% (inactive). The growth was -83.4% (active) and 14.8% (inactive) with SN12C renal; -88.8% (active) and -9.62% (active) in the test on UO-31 renal; -96.9% (active) and 35.3% (inactive) in the test on TK-10 renal; -85.8% (active) and 7.07% (active) with ACHN renal; -90.8% (active) and -2.12% (active) with CAKI-1 renal; -90.1% (active) and -0.946% (active) in the test on A498 renal (10 µM unless noted). The growth with CCRF-CEM leukemia (10 µM unless noted) is -14% (active) and 21.4% (inactive); with MOLT-4 leukemia (10 µM unless noted) it was -28.5% (active) and 20.8% (inactive).

As for `COC(=O)[C@H]1Cc2c([nH]c3ccccc23)[C@@H](c2cccs2)N1`, the growth is 102% (inactive) in the test with HCT-15 colon; 97.1% (inactive) in the test on HT29 colon; 83.8% (inactive) in the test on SNB-75 CNS; 98.2% (inactive) with SNB-19 CNS; 97.7% (inactive) in the test on U251 CNS; 100% (inactive) with PC-3 prostate. The growth is 100% (inactive) in the test with SK-MEL-5 melanoma; 89.5% (inactive) with UACC-62 melanoma; 104% (inactive) in the test with LOX IMVI melanoma; 107% (inactive) in the test on SK-MEL-28 melanoma; 97.2% (inactive) with SK-MEL-2 melanoma; 96.3% (inactive) in the test on EKVX NSCLC. Moreover, the growth in the test on SN12C renal was 102% (inactive); in the test with UO-31 renal it was 93% (inactive); in the test on TK-10 renal, 86.7% (inactive); in the test on ACHN renal it was 111% (inactive); with CAKI-1 renal, 89.8% (inactive); in the test on A498 renal (10 µM unless noted), 93.2% (inactive). Also, the figures for the growth in the test on CCRF-CEM leukemia (10 µM unless noted) and in the test on MOLT-4 leukemia (10 µM unless noted) were 101% (inactive) and 103% (inactive), respectively.

With `Nc1ccc(-c2nc3ccc4[nH]ncc4c3c3c2CCCC3)cc1F`, the growth is 15.5% (inactive) in the test on HCT-15 colon; 28% (inactive) in the test on HT29 colon; 19.3% (inactive) in the test with SNB-75 CNS; 41.9% (inactive) in the test on SNB-19 CNS; 26.8% (inactive) with U251 CNS; 27.7% (inactive) with PC-3 prostate. In addition, the growth is 4.72% (active) in the test on SK-MEL-5 melanoma; 14.5% (inactive) in the test with UACC-62 melanoma; 29.4% (inactive) in the test with LOX IMVI melanoma; 34.4% (inactive) in the test on SK-MEL-28 melanoma; 6.74% (active) with SK-MEL-2 melanoma; 33.5% (inactive) with EKVX NSCLC. Further, the growth is 27.3% (inactive) in the test on SN12C renal; -4.24% (active) in the test on UO-31 renal; 22.1% (inactive) with TK-10 renal; 11.6% (inactive) with ACHN renal; 7.39% (active) in the test on CAKI-1 renal; -0.345% (active) with A498 renal (10 µM unless noted). In addition, the growth was 20.5% (inactive) with CCRF-CEM leukemia (10 µM unless noted) and 18.5% (inactive) in the test with MOLT-4 leukemia (10 µM unless noted).

As for `Cc1ccc(Cl)cc1N1CCN(C(=O)[C@@H]2C[C@@H]2c2ccc(F)cc2)CC1`, the growth in the test on HCT-15 colon is 85.4% (inactive); with HT29 colon, 72.7% (inactive); with SNB-75 CNS, 96.2% (inactive); in the test on SNB-19 CNS, 92% (inactive); with U251 CNS, 90% (inactive); in the test with PC-3 prostate it was 69.1% (inactive). The growth was 80.7% (inactive) in the test on SK-MEL-5 melanoma; 69.7% (inactive) with UACC-62 melanoma; 97.6% (inactive) with LOX IMVI melanoma; 103% (inactive) in the test on SK-MEL-28 melanoma; 91.7% (inactive) in the test on SK-MEL-2 melanoma; 88.3% (inactive) in the test on EKVX NSCLC. The growth in the test on SN12C renal was 98.9% (inactive); in the test on UO-31 renal, 70.9% (inactive); in the test on TK-10 renal, 100% (inactive); in the test with ACHN renal it was 93% (inactive); with CAKI-1 renal, 69.1% (inactive); with A498 renal (10 µM unless noted), 87.2% (inactive). In addition, the growth is 91.5% (inactive) in the test on CCRF-CEM leukemia (10 µM unless noted) and 78.5% (inactive) with MOLT-4 leukemia (10 µM unless noted).

Turning to `O=C(c1cccc(Br)c1)N1CCN(c2ccnc3cc(Cl)ccc23)CC1`, the growth in the test on HCT-15 colon was 90.3% (inactive); with HT29 colon, 81.7% (inactive); in the test on SNB-75 CNS, 117% (inactive); in the test with SNB-19 CNS, 85.1% (inactive); in the test with U251 CNS, 78.2% (inactive); in the test on PC-3 prostate, 79% (inactive). The growth with SK-MEL-5 melanoma was 82.2% (inactive); in the test with UACC-62 melanoma, 70.1% (inactive); in the test with LOX IMVI melanoma, 102% (inactive); with SK-MEL-28 melanoma, 95.7% (inactive); with SK-MEL-2 melanoma, 85.7% (inactive); in the test with EKVX NSCLC, 87.5% (inactive). The growth in the test with SN12C renal is 94% (inactive); in the test with UO-31 renal, 63.6% (inactive); with TK-10 renal, 75.8% (inactive); with ACHN renal it was 90.6% (inactive); with CAKI-1 renal it was 79% (inactive); with A498 renal (10 µM unless noted), 34.1% (inactive). The growth with CCRF-CEM leukemia (10 µM unless noted) was 87.3% (inactive); in the test with MOLT-4 leukemia (10 µM unless noted), 87.8% (inactive).

With `COCCn1cc(-c2csc(-c3cn(C)c4ccc(F)cc34)n2)c2cccnc21`, the growth in the test with HCT-15 colon was 27.9% (inactive); with HT29 colon, 35.5% (inactive); with SNB-75 CNS, 76.4% (inactive); in the test on SNB-19 CNS it was 82.6% (inactive); in the test on U251 CNS, 65.5% (inactive); in the test with PC-3 prostate it was 46.5% (inactive). Further, the growth in the test on SK-MEL-5 melanoma is 72.7% (inactive); in the test on UACC-62 melanoma, 79.9% (inactive); in the test on LOX IMVI melanoma, 25.8% (inactive); in the test with SK-MEL-28 melanoma, 79.8% (inactive); with SK-MEL-2 melanoma, 72% (inactive); in the test with EKVX NSCLC, 59% (inactive). Also, the growth in the test with SN12C renal was 74.5% (inactive); in the test on UO-31 renal, 64.2% (inactive); in the test with TK-10 renal it was 81.5% (inactive); in the test on ACHN renal, 78% (inactive); in the test with CAKI-1 renal, 84% (inactive); with A498 renal (10 µM unless noted), 36.3% (inactive). Also, the results for the growth in the test on CCRF-CEM leukemia (10 µM unless noted) and in the test on MOLT-4 leukemia (10 µM unless noted) were 56% (inactive) and 56.7% (inactive), respectively.
